In all, about 360,000 compounds went through this assay and about 25,000 (6.9%) were called active. Entries that show only a call come without a potency. Another 9% or so got no clear call; they are omitted. Calls come from the whole dose curve; as a rule, active = well fitted inhibition curve with a large enough effect; inconclusive = small, poorly fitted or top-dose-only effect; inactive = flat fitted curve, though single readings scatter. The full list was thinned out, with actives kept by preference.
These molecules were tested against Luciferin 4-monooxygenase (Photinus pyralis) (UniProt P08659) (assay: qHTS profiling assay for firefly luciferase inhibitor/activator using purifed enzyme and Km concentrations of substrates (counterscreen for miR-21 project)). Details: purified FLuc, luminescence inhibition; series mostly up to 57.5 µM.
Chain of Luciferin 4-monooxygenase (Photinus pyralis) (P08659 whole entry, looked up): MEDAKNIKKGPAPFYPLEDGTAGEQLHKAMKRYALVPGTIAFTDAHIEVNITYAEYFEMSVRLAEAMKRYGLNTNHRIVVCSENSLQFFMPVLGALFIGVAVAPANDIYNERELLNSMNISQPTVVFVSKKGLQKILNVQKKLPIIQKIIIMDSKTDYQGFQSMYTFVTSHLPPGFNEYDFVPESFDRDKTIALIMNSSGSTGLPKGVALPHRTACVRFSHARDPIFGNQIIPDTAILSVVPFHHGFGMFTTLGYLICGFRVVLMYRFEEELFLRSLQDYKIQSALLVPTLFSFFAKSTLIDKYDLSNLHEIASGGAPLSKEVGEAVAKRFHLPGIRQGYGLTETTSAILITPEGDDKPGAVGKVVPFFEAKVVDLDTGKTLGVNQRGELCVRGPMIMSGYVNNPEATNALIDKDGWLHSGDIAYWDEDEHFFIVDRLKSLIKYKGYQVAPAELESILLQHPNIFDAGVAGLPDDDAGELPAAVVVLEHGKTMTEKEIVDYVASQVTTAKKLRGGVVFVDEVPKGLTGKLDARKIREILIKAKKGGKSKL
Summary of the method: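 Biochemical qHTS of compounds, final roughly 60 µM downward over six points, against 10 nM purified firefly luciferase using Km concentrations of substrates (10 uM D-luciferin, 10 uM ATP) in Tris acetate pH 7.5 buffer; luminescence output.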
CCOc1ccccc1CNC(=O)c1cnc2c(-c3ccc(OCC)c(OCC)c3)c(C)nn2c1C was tested, and the Potency was “inactive”.
For Cc1cc(=O)oc2c(C)c(OC(C)C(=O)NC3CCN(Cc4ccccc4)CC3)ccc12 (centres undefined), the Potency was “inactive”.
With Cc1nc(C(=O)Nc2ccc(Cl)cc2)sc1C1(C)CC(c2ccccc2)=NO1 (centres undefined) the Potency was “inactive”.
For COc1ccc(C2CC(=O)N(Cc3ccccc3C)c3c2c(C)nn3-c2nc(C)cc(C)n2)c(OC)c1 (centres undefined), the Potency was “inactive”.
In the case of O=C1C=C(NCCNc2c(F)c(F)c(CO)c(F)c2F)CCC1, the Potency is reported as “inactive”.
In the case of COc1ccc(CN2C(=O)C(C)S/C2=N/N=C/c2ccco2)cc1 (centres undefined), the Potency is reported as 15.1 µM (active).
In the case of Cc1cccc(NC(=O)c2ccc(F)c(S(=O)(=O)N(C)C3CCCCC3)c2)c1, the Potency is reported as “inactive”.
For N#C/C(=C1/CCCN1)c1ccccn1, the Potency was “inactive”.
In the case of O=C(OCC(=O)N1CCCCCC1)c1cnc(Cl)c(Cl)c1, the Potency is reported as “inactive”.
For COc1ccc(N(CC(=O)NC(C)(C)C)C(=O)c2ccco2)cc1, the Potency was “inactive”.
For O=C(NNC(=O)c1ccc(-n2cncn2)c([N+](=O)[O-])c1)c1ccccc1, the Potency was “inactive”.
For CCCn1c(C)cc(/C=C(\C#N)C(=O)OCC(=O)N(C)c2c(N)n(Cc3ccccc3)c(=O)[nH]c2=O)c1C, the Potency was 10.7 µM (active).
CCc1sc(C(=O)N2CCN(CC(=O)Nc3cccc(F)c3)CC2)cc1C was tested, and the Potency was 13.5 µM (active).
COc1ccc(C)cc1NC(=O)C(=O)NCCc1sc(-c2cccc(C)c2)nc1C was tested, and the Potency was “inactive”.
CCCn1c(C)cc(/C=C(\C#N)C(=O)OCC(=O)Nc2cc(OC)c(OC)c(OC)c2)c1C was tested, and the Potency was 13.5 µM (active).
For O=C(O)CCC(=O)Nc1ccc(N2CCOCC2)cc1, the Potency was “inactive”.
In the case of Cc1nc2ccc(NC(=O)C(F)(F)F)cc2o1, the Potency is reported as “inactive”.
In the case of COc1ccc(OCCCC(=O)Nc2cccc(S(=O)(=O)N3CCCCCC3)c2)cc1, the Potency is reported as “inactive”.
Cc1cc(C)nc(Nc2ncn[nH]2)n1 was tested, and the Potency was “inactive”.
For Nc1ccc(C(=O)N2CCN(S(=O)(=O)c3ccc(Cl)cc3)CC2)cc1[N+](=O)[O-], the Potency was “inactive”.
Cc1cc(NC(=O)CN2CCCC(C)C2)n(-c2nc3ccccc3s2)n1 (centres undefined) was tested, and the Potency was “inactive”.
For CCc1ccc(N(CC(=O)NCc2cccnc2)S(=O)(=O)c2ccccc2)cc1, the Potency was 0.135 µM (active).
O=C(/C=C/c1ccccc1[N+](=O)[O-])OCC(=O)N1CCCC1 was tested, and the Potency was “inactive”.
CC(C)(C)OC(=O)N/N=C/c1ccc(C(=O)O)cc1 was tested, and the Potency was 19 µM (active).
With COc1ccc(CC(=O)Nc2sc(Cc3ccccc3)c(C)c2C(N)=O)cc1 the Potency was “inactive”.
With COc1cc(Cl)ccc1Nc1ncc(C(=O)N2CCN(c3ccccc3OC)CC2)c2ccccc12 the Potency was “inactive”.
For COc1ccc(/C(N)=N/OC(=O)Oc2ccccc2)cc1, the Potency was “inactive”.
In the case of Cn1c(CCN2CCCC2)nc2cc(NS(=O)(=O)c3ccccc3)ccc21, the Potency is reported as “inactive”.
Cc1ccc(C(=O)Nc2ncccc2C)cc1S(=O)(=O)N1CCOCC1 was tested, and the Potency was “inactive”.
Note: nearly all actives have a fitted effect of over 55% in size.
Potency is the fitted concentration of half-maximal effect.
